These results are taken from PubChem BioAssay.

Unmarked numbers belong to inactive results.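 How the source made its calls: active means viability at or below 10% of carrier control in both of two separate runs; inconclusive means viability at or below 10% in only one of the two runs; inactive means the rest.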

A short description of the assay: reduced viability of SK-BR-3 breast cancer cells – cell-based, 24 h, human, pilot screen (AID 572).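 Further: compound exposure lasted between 18 and 24 h rather than exactly 24 h; 100% = carrier-treated control wells.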 The following applies: SK-BR-3 viability, CellTiter-Glo luminescence, at 10 µM, active compounds read low. On the technique in general: In ATP-based viability assays light output follows the ATP content of the culture.
Broadly, the viability is a read-out of living cells in per cent, often relative to untreated cells. Regarding `CC(=O)CCc1ccc(OCCCCn2cncn2)cc1`, the viability was 113%.
The same measure for `CCCC(=O)Nc1ccc(NC(=O)c2ccccc2OC)cn1`: 94.5%.
For `CCOC(=O)c1[nH]c(C)c(C(=O)Nc2ccccc2F)c1C`, the viability is 89.5%.
As to `COc1ccccc1C(=O)N1CCN(CCc2ccccc2)CC1`, the viability was 102%.
In the case of `CCN1CCN(c2c(Cl)cccc2NC(=O)c2ccc3c(c2)OCCO3)CC1`, the viability is 80%.
Regarding `COc1ccccc1NS(=O)(=O)c1ccc(OC)c(OC)c1`, the viability is 86%.
As to `CN(C(=O)c1ccc(S(=O)(=O)NC2CCCC2)cc1)C1CCCCC1`, the viability is 101%.
Regarding `C/C(N)=C(/C#N)C(=O)COC(=O)c1cc(S(=O)(=O)N2CCCCC2)ccc1C`, the viability was 88.5%.
For `CC(=O)Nc1ccc(-c2cc3ccccc3o2)cc1`, the viability was 103%.
For `CCN(CC)S(=O)(=O)c1ccc2oc(C(=O)O)c(C)c2c1`, the viability was 108%.
In the case of `CCn1c(=O)cc(SCC(=O)Nc2ccc3c(c2)OCO3)c2ccccc21`, the viability is 97%.
The figure for `CN(C(=O)c1ccncc1)C1CC(C)(C)N(O)C(C)(C)C1` is 124%.
For `CCCC(=O)Nc1ccccc1NC(=O)CN(C)S(=O)(=O)c1ccc(C)cc1`, the viability is 97%.
As to `Cn1c(=O)cc(OCC(=O)NCCCN2CCN(Cc3ccccc3)CC2)c2ccccc21`, the viability is 90.5%.
Take `CCNC(=O)C1CC(=O)N(Cc2ccc3c(c2)OCO3)C(=Nc2ccc(OCC)cc2)S1` (stereo unspecified): the viability was 94.5%.
The figure for `Cc1cc(-c2ccccc2)nc2cc(C(N)=O)nn12` is 102%.
